These results are taken from PubChem BioAssay.

The structures appear in SMILES notation. Activity calls are given as the source filed them.

The nature of test [1]: A549 cell viability effects, profiling panel, calcein-AM fluorescence, 48 h, basal (AID 1162). The following applies: higher = more signal.
A short description of test [2]: adipocyte viability effects, profiling panel, cell-based, 3T3-L1 adipocytes, calcein-AM fluorescence, 48 h, basal (AID 1163). The settings on record: 3T3-L1 adipocytes viability, higher = more signal.
The nature of test [3]: HepG2 cell viability effects, profiling panel, calcein-AM fluorescence, 48 h, basal (AID 1164). The settings on record: higher = more signal.
The nature of test [4]: MM1S cell viability effects, profiling panel, calcein-AM fluorescence, 48 h, basal (AID 1165).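 Note: viability of MM1S multiple myeloma cells under basal unstimulated conditions.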 The following applies: higher = more signal.
A short description of test [5]: basal RPMI8226 viability, no added stimulus, profiling panel, cell-based, calcein-AM fluorescence, 48 h, PK04 Diversity Set (AID 1166).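 Note: cells grown under basal conditions without added stimulus.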 The settings on record: RPMI8226 myeloma viability, higher = more signal.
The nature of test [6]: basal HepG2 mitochondrial membrane potential changes, profiling panel, cell-based, JC-1 fluorescence, 24 h, 100 nL compound (AID 1167). The following applies: higher = more signal.
Test [7] can be described thus: basal 3T3-L1 adipocyte mitochondrial potential changes, profiling panel, cell-based, JC-1 fluorescence, 3T3-L1 adipocytes, 24 h, 100 nL compound (AID 1168). The settings on record: JC-1 mitochondrial fluorescence, higher = more signal, called active from +8 up or from −8 down.
The nature of test [8]: basal RPMI8226 mitochondrial membrane potential changes, profiling panel, cell-based, JC-1 fluorescence, 24 h, 100 nL compound (AID 1169). The settings on record: RPMI8226 myeloma, JC-1 mitochondrial potential fluorescence, higher = more signal.
The nature of test [9]: basal MM1S mitochondrial membrane potential changes, profiling panel, cell-based, JC-1 fluorescence, 24 h, 100 nL compound (AID 1170). The settings on record: higher = more signal.
Test [10] is described as follows: A549 lung cancer cell viability effects, profiling panel, resazurin fluorescence, 24 h, PK04 Diversity Set (AID 1171). The settings on record: higher = more signal, called active from +8 up or from −8 down. (The colour change of resazurin is a common sign of viable cells or microbes.)
Note: test concentration not given here.

Turning to `O=C(NCC(F)(F)F)[C@@H]1c2ccccc2C(=O)N(Cc2ccccc2Cl)[C@H]1c1ccc(CO)cc1`, the z-score in test [1] is 1.25; in [2], -0.0448; in test [3], 0.343; in test [4], 0.189; in test [5], -0.317; in [6] it was 1.48. In addition, the z-score in test [7] was -0.198 (inactive); in test [8], -0.65; in test [9], 0.499; in test [10], 1.26 (inactive).
On to `Cc1ccc(S[C@]2(C(=O)NCCN3CCOCC3)CC(=O)N(C3Cc4ccccc4C3)[C@@H]2c2ccc(CO)cc2I)cc1`, for which the z-score in [1] was 1.47; in test [2], 1.33; in test [3] it was -0.0794; in test [4], -3.23; in [5], -1.84; in test [6], 0.899. Besides, the z-score was -0.211 (inactive) in test [7], -0.993 in test [8], -1.02 in test [9] and 0.842 (inactive) in [10].
Take `C=CCNC(=O)[C@H]1[C@@H]2C(=O)O[C@@H](c3ccccc3)[C@@H](c3ccccc3)N2[C@@H](c2ccccc2OCCO)[C@]12C(=O)N(C(=O)OCCOC)c1ccc(C#CCC(C(=O)OC)C(=O)OC)cc12`: the z-score in test [1] is 0.208; in test [2], 2.2; in [3] it was 0.128; in test [4], -2.95; in test [5], -3.66; in test [6], 0.348. For the same molecule, the z-score in test [7] was 1.54 (inactive); in test [8], -1.02; in test [9], -1.35; in test [10], -0.131 (inactive).
On to `CO[C@H]1COC(=O)[C@H](C)COC(=O)[C@H](Cc2ccccc2)NC(=O)CC=C[C@H]1C`, for which the z-score is 0.219 in test [1]; -0.0092 in test [2]; 0.284 in test [3]; -0.0516 in test [4]; 1.14 in [5]; 0.744 in test [6]. The z-score in test [7] is 0.854 (inactive); in test [8], 0.433; in test [9], 0.213; in [10] it was -0.36 (inactive).
Consider `CO[C@]12C=C(Br)[C@@H](C[C@@H]1c1ccccc1)[C@@]1(CO1)C2=O`, for which the z-score in test [1] was -1.08; in [2] it was 1.18; in [3], -1.08; in test [4], -2.34; in test [5], -1.62; in test [6] it was -0.143. Further, the z-score in test [7] is 1.12 (inactive); in test [8], -0.376; in [9] it was 0.0484; in test [10] it was -0.446 (inactive).
Regarding `COCCOC(=O)N1C(=O)[C@@]2(c3cc(C#CCNC(N)=O)ccc31)[C@H](c1ccc(OCCO)cc1)N1[C@H](c3ccccc3)[C@H](c3ccccc3)OC(=O)[C@H]1[C@@H]2C(=O)Nc1nc2ccccc2s1`, the z-score is 0.556 in test [1]; 1.49 in [2]; -0.801 in test [3]; -0.139 in test [4]; -0.138 in test [5]; -3.18 in test [6]. In addition, the z-score was 2.96 (inactive) in [7], -0.964 in [8], -1.56 in [9] and 0.708 (inactive) in test [10].
Regarding `O=C/C=C/c1ccc(/C=C/c2ccccc2)cc1`, the z-score in [1] is 1; in test [2] it was -0.111; in test [3], -0.167; in test [4], -3.21; in [5], -4.46; in test [6], -0.228. Also, the z-score is 1.26 (inactive) in test [7], -0.949 in test [8], -2.1 in test [9] and 0.22 (inactive) in [10].
As for `CN(C)c1ccc(C(O)C2C=CC3C(=O)NC(=O)C3N2Nc2ccc(Cl)cc2Cl)cc1` (stereo not given), the z-score in [1] was -0.602; in test [2] it was 0.117; in [3], -0.675; in test [4] it was 0.463; in [5] it was -0.792; in test [6] it was -1.26. Further, the z-score in test [7] is -1.06 (inactive); in [8] it was -0.752; in [9] it was 0.261; in test [10], -0.555 (inactive).
For `O=C(NCC(O)CO)[C@]1(Cc2ccccc2)N=C(c2ccc(OCCCO)cc2)O[C@@H]1c1ccccc1` (stereo not given in full), the z-score was -0.798 in [1]; 1.91 in test [2]; -2.22 in test [3]; -1.26 in [4]; -1.08 in test [5]; -1.81 in test [6]. Moreover, the z-score in [7] was 1.03 (inactive); in [8], 0.159; in test [9] it was 0.245; in [10] it was 0.519 (inactive).
As to `COc1ccc([Si](C)(C)[C@@H]2[C@@H](CCO)O[C@]3(C(=O)N(Cc4ccc(NC(=O)[C@H](C)O)cc4)c4ccccc43)[C@H]2C)cc1`, the z-score was -2.45 in [1]; 1.63 in [2]; -2.43 in [3]; -2.97 in [4]; -2.49 in test [5]; -1.84 in test [6]. For the same molecule, the z-score in test [7] was 0.492 (inactive); in [8] it was -1.12; in test [9], -0.492; in [10], -2.95 (inactive).
On to `Cc1ccc(S[C@]2(C(=O)NC(C)C)CC(=O)N(Cc3cc(C(F)(F)F)cc(C(F)(F)F)c3)[C@@H]2c2ccc(CO)cc2I)cc1`, for which the z-score in test [1] is 0.813; in [2], -0.477; in test [3] it was 0.678; in test [4], -1.66; in test [5], -2.24; in [6], 0.517. Besides, the z-score is 0.667 (inactive) in [7], -0.455 in [8], -1.79 in test [9] and -0.101 (inactive) in test [10].
In the case of `CO[C@H]1COC(=O)CC=C[C@@H](C)COC(=O)[C@@H](C)NC(=O)CC=C[C@@H]1C`, the z-score was 0.43 in test [1]; 0.688 in [2]; 1.37 in test [3]; 0.344 in test [4]; 0.615 in [5]; 1.24 in test [6]. Besides, the z-score is 1.87 (inactive) in [7], -0.258 in test [8], 1.52 in test [9] and 0.372 (inactive) in test [10].
Consider `CC(=O)NCCCC[C@@H]1NC(=O)[C@H]2C[C@@H](C(=O)NCCCCCCN(C)C)[C@@H](c3cccc(OCCO)c3)N2C1=O`, for which the z-score was 0.214 in test [1]; 0.509 in test [2]; 0.344 in test [3]; 0.27 in test [4]; 0.079 in [5]; -0.0861 in test [6]. Besides, the z-score is -0.308 (inactive) in test [7], -0.125 in test [8], -0.376 in test [9] and -0.739 (inactive) in test [10].
Consider `O=C1OCCC=C[C@H]2OC34C=CCN(Cc5ccccc5)C(=O)[C@H]3N(CCO)C(=O)[C@@H]4C12` (stereo not given in full), for which the z-score in test [1] was -0.0905; in test [2], 1.64; in [3], -0.781; in [4], 0.918; in [5], -0.125; in test [6], 0.207. The z-score was 0.903 (inactive) in test [7], 0.374 in test [8], 0.183 in test [9] and -0.727 (inactive) in test [10].
For the molecule `CCC#CCN(Cc1ccccc1Br)[C@H](/C=C/c1ccccc1)[C@@H](O)Cc1ccccc1`, the z-score in [1] is 0.178; in [2], -0.0581; in [3], -0.124; in test [4], -0.227; in test [5], -2.42; in test [6], -2.35. Besides, the z-score was -1.44 (inactive) in [7], -0.608 in test [8], -0.32 in test [9] and 1.36 (inactive) in [10].
